Measurements reported in the supplement of paper PMC4466140.

Legend:
Assay in all cases: SPOT peptide array binding signal intensity (averaged, normalized) (arbitrary units (background-subtracted, floor 0; scale differs between SH3 domains)); higher = stronger binding of the SH3 domain to the peptide
[1] = target: SpBzz1-D2
Summary of the method: (§1)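 Cellulose membranes carried synthetic 15-mer peptides with cysteines swapped for serines. These were incubated overnight at 4°C with 10 μg/ml of GST-fused SH3 domains from four yeast species in TBS-based blocking buffer. Binding signal, detected with anti-GST antibody and quantified in Genespotter, is the normalized, background-subtracted spot intensity averaged over replicates, in arbitrary units specific to each domain.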

[2] = target: SpCyk3
Summary of the method: as §1

[3] = target: SpHof1
Summary of the method: as §1

[4] = target: SpHof1-2
Summary of the method: as §1

[5] = target: SpHof1-3
Summary of the method: as §1

[6] = target: SpHse1
Summary of the method: as §1

[7] = target: SpLsb1
Summary of the method: as §1

[8] = target: SpLsb4
Summary of the method: as §1

[9] = target: SpMyo1
Summary of the method: as §1

[10] = target: SpNbp2
Summary of the method: as §1

[11] = target: SpPex13
Summary of the method: as §1

[12] = target: SpRvs167
Summary of the method: as §1

[13] = target: SpSla1-D1-D2
Summary of the method: as §1

[14] = target: SpSla1-D3
Summary of the method: as §1

[15] = target: AgAbp1
Summary of the method: as §1

[16] = target: AgBbc1
Summary of the method: as §1

[17] = target: AgBem1-D1
Summary of the method: as §1

[18] = target: AgBzz1-D1
Summary of the method: as §1

[19] = target: AgBzz1-D2
Summary of the method: as §1

[20] = target: AgCyk3
Summary of the method: as §1

[21] = target: AgFus1
Summary of the method: as §1

[22] = target: AgHof1
Summary of the method: as §1

[23] = target: AgHse1
Summary of the method: as §1

[24] = target: AgLsb1
Summary of the method: as §1

[25] = target: AgLsb4
Summary of the method: as §1

[26] = target: AgMyo5
Summary of the method: as §1

[27] = target: AgNbp2
Summary of the method: as §1

[28] = target: AgRvs167
Summary of the method: as §1

[29] = target: AgSho1
Summary of the method: as §1

[30] = target: AgSla1-D1-D2
Summary of the method: as §1

[31] = target: AgSla1-D3
Summary of the method: as §1

[32] = target: CaAbp1-D1
Summary of the method: as §1

[33] = target: CaAbp1-D2
Summary of the method: as §1

[34] = target: CaBbc1
Summary of the method: as §1

[35] = target: CaBem1-D1
Summary of the method: as §1

[36] = target: CaBzz1-D1
Summary of the method: as §1

[37] = target: CaBzz1-D2
Summary of the method: as §1

[38] = target: CaCyk3
Summary of the method: as §1

[39] = target: CaFus1
Summary of the method: as §1

[40] = target: CaHof1
Summary of the method: as §1

[41] = target: CaHse1
Summary of the method: as §1

[42] = target: CaLsb1
Summary of the method: as §1

[43] = target: CaLsb4
Summary of the method: as §1

[44] = target: CaMyo5
Summary of the method: as §1

In the case of FSRRQSMDIPSKNRN, the “SPOT peptide array binding signal intensity” value [1] is reported as 16.8, the “SPOT peptide array binding signal intensity” value [2] is reported as 4 and the “SPOT peptide array binding signal intensity” value [3] is reported as 43.8. The “SPOT peptide array binding signal intensity” value [4] was 98, the “SPOT peptide array binding signal intensity” value [5] was 193 and the “SPOT peptide array binding signal intensity” value [6] was 784. For the same binder, the “SPOT peptide array binding signal intensity” value [7] was 15, the “SPOT peptide array binding signal intensity” value [8] was 290 and the “SPOT peptide array binding signal intensity” value [9] was 32.5. For the same binder, the “SPOT peptide array binding signal intensity” value [10] was 400, the “SPOT peptide array binding signal intensity” value [11] was 157 and the “SPOT peptide array binding signal intensity” value [12] was 34.5. For the same binder, the “SPOT peptide array binding signal intensity” value [13] was 30.5 and the “SPOT peptide array binding signal intensity” value [14] was 279.

For QLLNPNRRAPRRPLS, the “SPOT peptide array binding signal intensity” value [15] was 104, the “SPOT peptide array binding signal intensity” value [16] was 451 and the “SPOT peptide array binding signal intensity” value [17] was 328. The “SPOT peptide array binding signal intensity” value [18] was 59, the “SPOT peptide array binding signal intensity” value [19] was 45 and the “SPOT peptide array binding signal intensity” value [20] was 2. The “SPOT peptide array binding signal intensity” value [21] was 158, the “SPOT peptide array binding signal intensity” value [22] was 89.8 and the “SPOT peptide array binding signal intensity” value [23] was 144. For the same binder, the “SPOT peptide array binding signal intensity” value [24] was 9.25, the “SPOT peptide array binding signal intensity” value [25] was 25 and the “SPOT peptide array binding signal intensity” value [26] was 60.5. For the same binder, the “SPOT peptide array binding signal intensity” value [27] was 4130, the “SPOT peptide array binding signal intensity” value [28] was 2.83 and the “SPOT peptide array binding signal intensity” value [29] was 7. The “SPOT peptide array binding signal intensity” value [30] was 33, the “SPOT peptide array binding signal intensity” value [31] was 4 and the “SPOT peptide array binding signal intensity” value [32] was 608. For the same binder, the “SPOT peptide array binding signal intensity” value [33] was 495, the “SPOT peptide array binding signal intensity” value [34] was 1450 and the “SPOT peptide array binding signal intensity” value [35] was 122. For the same binder, the “SPOT peptide array binding signal intensity” value [36] was 220, the “SPOT peptide array binding signal intensity” value [37] was 135 and the “SPOT peptide array binding signal intensity” value [38] was 161. For the same binder, the “SPOT peptide array binding signal intensity” value [39] was 270, the “SPOT peptide array binding signal intensity” value [40] was 0.25 and the “SPOT peptide array binding signal intensity” value [41] was 13.5. The “SPOT peptide array binding signal intensity” value [42] was 0.25, the “SPOT peptide array binding signal intensity” value [43] was 95.5 and the “SPOT peptide array binding signal intensity” value [44] was 6.75.
